According to PubChem BioAssay (NCATS):
Records with an inconclusive call do not appear. A call without a number means that no potency is given here. Activity calls are given as the source filed them. The call rests on the fitted dose curve; in most records, active means well fitted inhibition curve with a large enough effect; inconclusive means small, poorly fitted or top-dose-only effect; inactive means flat fitted curve, though single readings scatter.

How the values were obtained:
Test in all cases: qHTS profiling for inhibitors of Plasmodium falciparum proliferation (AID 504749); further: nearly all actives have a fitted effect of over 60% in size
Conditions in all cases: P. falciparum in erythrocytes, SYBR Green DNA, 72 h; series mostly up to 12.8 µM
AA1029 = system: AA1029
Method in brief: (§1)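 P. falciparum-infected erythrocytes (0.3% parasitemia, 2.5% hematocrit) incubated with compound 72 h at 37 C, 5% CO2. Parasite DNA detected by SYBR Green after lysis, overnight at room temperature; normalised to 0.29 uM artemisinin and DMSO.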

ATS189 = system: ATS189
Method in brief: as §1

ATS95 = system: ATS95
Method in brief: as §1

CP237 = system: CP237
Method in brief: as §1

CP252 = system: CP252
Method in brief: as §1

CP260 = system: CP260
Method in brief: as §1

CP265 = system: CP265
Method in brief: as §1

CP269 = system: CP269
Method in brief: as §1

CP286 = system: CP286
Method in brief: as §1

CP305 = system: CP305
Method in brief: as §1

CP315 = system: CP315
Method in brief: as §1

CP329 = system: CP329
Method in brief: as §1

JCK = system: JCK
Method in brief: as §1

N140 = system: N140
Method in brief: as §1

PAD = system: PAD
Method in brief: as §1

PC15 = system: PC15
Method in brief: as §1

PC49 = system: PC49
Method in brief: as §1

TAB113 = system: TAB113
Method in brief: as §1

TAB165 = system: TAB165
Method in brief: as §1
Potency means the concentration at half of the fitted maximal effect.

SMILES | Potency (AA1029) | Potency (ATS189) | Potency (ATS95) | Potency (CP237) | Potency (CP252) | Potency (CP260) | Potency (CP265) | Potency (CP269) | Potency (CP286) | Potency (CP305) | Potency (CP315) | Potency (CP329) | Potency (JCK) | Potency (N140) | Potency (PAD) | Potency (PC15) | Potency (PC49) | Potency (TAB113) | Potency (TAB165)
COc1ccc(CC(N)C(=O)NC2C(CO)OC(n3cnc4c(N(C)C)ncnc43)C2O)cc1 (stereo unspecified) | 1000 nM (active) | 794 nM (active) | 1000 nM (active) | 891 nM (active) | 794 nM (active) | 891 nM (active) | 891 nM (active) | 757 nM (active) | 891 nM (active) | 1200 nM (active) | 849 nM (active) | 1070 nM (active) | 3550 nM (active) | 631 nM (active) | 447 nM (active) | 1260 nM (active) | 2000 nM (active) | 1000 nM (active) | 794 nM (active)
COC1C=CO[C@@]2(C)Oc3c(C)c(O)c4c(O)c(c5c(nc6cc(C)ccn65)c4c3C2=O)NC(=O)/C(C)=C\C=CC(C)C(O)[C@@H](C)C(O)C(C)[C@@H](OC(C)=O)C1C (stereo partly specified) | 12600 nM (active) | 12600 nM (active) | 10000 nM (active) | 8910 nM (active) | 10000 nM (active) | 11200 nM (active) | 11200 nM (active) | 10700 nM (active) | – | – | 7570 nM (active) | – | – | 3550 nM (active) | 3160 nM (active) | 12600 nM (active) | – | 12600 nM (active) | 2240 nM (active)
CC(C)=CCC[C@](C)(O)C1CC=C(C)CC1 (stereo partly specified) | inactive | inactive | inactive | inactive | inactive | inactive | inactive | inactive | inactive | inactive | inactive | inactive | inactive | inactive | inactive | inactive | inactive | inactive | inactive
CCCC(=O)O[C@]1(C(=O)CO)CCC2[C@@H]3CCC4=CC(=O)CC[C@]4(C)C3C(O)C[C@]21C (stereo partly specified) | inactive | inactive | inactive | inactive | inactive | inactive | inactive | inactive | inactive | inactive | inactive | inactive | inactive | inactive | inactive | inactive | inactive | inactive | inactive
CC(=O)OC1CCC2C3CCc4cc(O)ccc4C3CCC12C (stereo unspecified) | inactive | inactive | inactive | inactive | inactive | inactive | inactive | inactive | inactive | inactive | inactive | inactive | inactive | inactive | inactive | inactive | inactive | inactive | inactive
OCC1OC([S-])[C@H](O)C(O)C1O.[Au+] (stereo partly specified) | inactive | inactive | inactive | inactive | inactive | inactive | inactive | inactive | inactive | inactive | inactive | inactive | inactive | inactive | inactive | inactive | inactive | inactive | inactive
CCC(CCC(C)C1CCC2C3CC=C4CC(O)CC[C@@]4(C)C3CC[C@@]12C)C(C)C (stereo partly specified) | inactive | inactive | inactive | inactive | inactive | inactive | inactive | inactive | inactive | inactive | inactive | inactive | inactive | inactive | inactive | inactive | inactive | inactive | inactive
CNC1CC(N)[C@H](O)[C@@H](O[C@@H]2OC(CO)C3OC4(OC(C(N)CO)C(O)C(O)C4O)O[C@@H]3[C@H]2O)C1O (stereo partly specified) | inactive | inactive | inactive | inactive | inactive | inactive | inactive | inactive | inactive | inactive | inactive | inactive | inactive | inactive | inactive | inactive | inactive | inactive | inactive
CCOC(=O)C1=CC(OC(CC)CC)C(NC(C)=O)C(N)C1 (stereo unspecified) | inactive | inactive | inactive | inactive | inactive | inactive | inactive | inactive | inactive | inactive | inactive | inactive | inactive | inactive | inactive | inactive | inactive | inactive | inactive
